# Test results as given in ChEMBL document CHEMBL3433997, “St. Jude Leishmania screening dataset” (2016).
# Columns and labels:
# Assay type in all cases: functional
# [1] = biological target: Solute carrier family 2, facilitated glucose transporter member 1 (Homo sapiens) (UniProt P11166); test: ST_JUDE_LEISH: Cytotoxicity at 2uM final concentration against transgenic Leishmania Mexicana promastigotes LmGLUT1 that are glucose transport deficient and complemented with the human glucose transporter GLUT1. Activity is measured by DNA content using SYBR green in vitro
# [2] = biological target: Hexose transporter 1 (Plasmodium falciparum) (UniProt O97467); test: ST_JUDE_LEISH: Cytotoxicity at 2uM final concentration against transgenic Leishmania Mexicana promastigotes LmPfHT that are glucose transport deficient and complemented with the Plasmodium falciparum hexose transporter. Activity is measured by DNA content using SYBR green in vitro
# [3] = biological target: Glucose transporter (Leishmania mexicana) (UniProt O61059); test: ST_JUDE_LEISH: Cytotoxicity at 2uM final concentration against transgenic Leishmania Mexicana promastigotes LmGT2 that are glucose transport deficient and complemented with the L. Mexicana glucose transporter 2. Activity is measured by DNA content using SYBR green in vitro
# Sequence of Solute carrier family 2, facilitated glucose transporter member 1 (Homo sapiens) (P11166 whole entry): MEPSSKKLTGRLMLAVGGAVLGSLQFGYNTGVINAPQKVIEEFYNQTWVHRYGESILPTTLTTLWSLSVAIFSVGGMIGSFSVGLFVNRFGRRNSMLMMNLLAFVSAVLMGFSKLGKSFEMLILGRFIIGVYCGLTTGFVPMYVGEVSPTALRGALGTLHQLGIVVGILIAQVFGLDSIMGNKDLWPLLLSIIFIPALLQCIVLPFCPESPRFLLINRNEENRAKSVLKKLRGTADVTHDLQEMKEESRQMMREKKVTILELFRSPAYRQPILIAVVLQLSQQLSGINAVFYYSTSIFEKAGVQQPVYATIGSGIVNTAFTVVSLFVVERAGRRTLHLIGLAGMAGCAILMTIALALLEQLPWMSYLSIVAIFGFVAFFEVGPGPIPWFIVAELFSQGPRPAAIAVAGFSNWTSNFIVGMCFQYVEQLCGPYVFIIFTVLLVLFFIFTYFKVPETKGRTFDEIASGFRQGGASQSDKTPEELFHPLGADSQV
SMILES,inhibition [1],inhibition [2],inhibition [3]
Cc1ccc(NC(=O)c2cc([N+](=O)[O-])ccc2NCc2cccnc2)cc1Cl,1.5%,0.38%,2.63%
Cc1cc(C(=O)Nc2nc(-c3ccccn3)nc3ccsc23)no1,75.8%,75.1%,68.5%
Cc1ccc(C)c(Cn2c(N3CCC(C(=O)NCc4cccs4)CC3)nc3ccccc32)c1,3.18%,4.2%,-0.43%
Cc1ccc(CNC(=O)[C@H](CC(C)C)Nc2cc(C)nc(NCC3CCCCC3)n2)cc1,11.2%,9.15%,9.26%
CCOC(=O)C(=CNc1ccc(Cc2cnc(N)nc2N)cc1CC)C(=O)OCC,2.65%,2.16%,-3.12%
CC(=O)Nc1cccc(C(=O)Nc2cccc(-c3ccc(-c4nc5cc(F)ccc5[nH]4)s3)c2)c1,2.81%,3.63%,0.19%
COc1ccc(CNCc2ccc(-c3cccc(-c4nc5cc(F)ccc5[nH]4)c3)cc2)cc1,1.04%,4.45%,-2.49%
Cc1cc(C2CCN(CCCCNC(=O)c3ccc(NC(=O)c4ccc(Cl)cc4)cc3)CC2)c(C)cc1OCc1nccn1C,0.5%,0.08%,0.69%
CN(C)CCOc1cc(NC(=O)Nc2cccc([N+](=O)[O-])c2)ccc1I,13%,14.6%,15.7%
CC[C@H](N/C(=N\c1ccc(-c2ccccc2)cc1)Nc1ccc(C#N)cc1O)c1ccccc1,4.55%,3.4%,2.55%
CCCc1cc(C)ccc1OCCCON1C(N)=NC(N)=NC1(C)C,31.1%,45.5%,25.9%
COc1ccc(Nc2nc(N3CCCC3)c3ccccc3n2)cc1,17.6%,19.6%,14.3%
